# Source: PubChem BioAssay AID602340 (Broad Institute, 2012)
# Values joined by “and” are separate entries in the source; they are usually repeats but may differ in a detail not shown here. Identical values can stand only once. Hit rate of the full screen: of about 330,000 compounds, about 2,600 (0.79%) were called active.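 How the source made its calls: active means mean ATP rescue above about 67%, or every replicate alone reaching that limit (limit read from the data, passing the limit was not always enough); inconclusive means no clear call, values can overlap the other calls; inactive means mean under the limit and some replicate under it.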 The list comes from a sample in which actives are over-represented; it also holds similar structures and randomly drawn compounds. Some compounds were tested as several samples or in several runs, with calls that do not always agree.
# Assay: suppressors of statin myotoxicity in C2C12 myotubes, primary screen, cell-based, single point, plate reader (AID 602340);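 further: myotubes were challenged with 10 µM simvastatin during compound exposure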
# Conditions: C2C12 myotubes + simvastatin, ATP luminescence, 48 h; at 7.49 µM; stronger effect = higher value; scaled: DMSO 0, geranylgeraniol control 100
row,Compound,rescue of ATP level
1,O=C(c1cc(-c2cccs2)on1)N1CCCCC1,36% (inactive)
2,C[C@@H](NC(=O)[C@H]1[C@H](CO)[C@H]2Cn3c(cccc3=O)[C@@H]1N2Cc1cccnc1)c1ccccc1,-8.14% (inactive)
3,COc1ccccc1-c1cn(CC[C@H]2CC[C@@H](NC(=O)Cc3ccccn3)[C@@H](CO)O2)nn1,5.82% (inactive)
4,Cc1ccc(C(=O)NC23CC4CC(CC(C4)C2)C3)c(Cl)c1,-14.4% (inactive)
5,O=C(CCC1CCCN(C(=O)c2ccc(F)c(F)c2)C1)N1CCN(c2ccccn2)CC1 (centres undefined),-0.349% (inactive)
6,CO[C@H]1CN(C)C(=O)c2ccc(NC(C)=O)cc2OC[C@H](C)N(C(=O)c2ccccc2)C[C@H]1C,3.84% (inactive)
7,C[C@H]1CCCCO[C@H](CN(C)Cc2ccccc2)[C@@H](C)CN([C@@H](C)CO)C(=O)c2cc(NS(C)(=O)=O)ccc2O1,0.662% (inactive)
8,Cc1c(C(C)(C)O)[nH]c2ccc(C#N)cc12,81.3% (active)
9,O=C(C[C@H]1CC[C@@H]2NC[C@H](O)COC[C@H]2O1)NCCN1CCCCC1,-1.01% (inactive)
10,COC(=O)c1cnn2c(C(F)(F)F)cc(-c3ccco3)nc12,0.418% (inactive)
11,Cc1ccc(-c2csc(NC(=O)c3cccs3)n2)cc1,112% (active)
12,C[C@H](CO)N1C[C@H](C)[C@@H](CN(C)Cc2ccc(-c3ccccc3)cc2)Oc2ccc(NC(=O)CCC(F)(F)F)cc2CC1=O,74.7% (active)
13,C[C@@H]1CN([C@@H](C)CO)C(=O)c2cccc(NC(=O)Nc3ccc(F)cc3)c2O[C@H]1CN(C)C(=O)Nc1ccc(F)cc1,18.2% (inactive)
14,O=C(C[C@H]1C=C[C@H](NC(=O)NC2CCCCC2)[C@H](CO)O1)NCc1ccccc1,2.53% (inactive)
15,O=C(Nc1ccccc1F)N1C[C@H]2[C@@H](c3ccccc31)[C@H](CO)N2C(=O)c1ccccn1,45.1% (inactive)
16,COc1ccc(NC(=O)N(C)C[C@H]2Oc3ncc(C#C[C@@H](C)O)cc3C(=O)N([C@H](C)CO)C[C@H]2C)cc1,12.8% (inactive) and -6.34% (inactive) and 21.2% (inactive)
17,CCS(=O)(=O)Nc1ccc2c(c1)C(=O)N(C)[C@H]1CC[C@H](CC(=O)NCc3ccccc3F)O[C@H]1CO2,-3.79% (inactive)
18,CS(=O)(=O)c1ccc(C(=O)NNC(=O)c2cccs2)cc1,19.1% (inactive)
19,C[C@H]1CN([C@@H](C)CO)C(=O)Cc2cc(NC(=O)Cn3cnnn3)ccc2O[C@H]1CN(C)Cc1ccc(C(=O)O)cc1,-21.6% (inactive)
20,O=C(N[C@H]1CC[C@H](CCNS(=O)(=O)c2ccc(F)cc2)O[C@H]1CO)C1CCCC1,6.44% (inactive)
21,O=C(C[C@H]1C[C@@H]2c3cc(NC(=O)CC4CC4)ccc3O[C@@H]2[C@H](CO)O1)NCc1cccnc1,-11% (inactive)
22,Cc1ccc(C2=NN(C(=O)CSc3nc(N)cc(N)n3)C(c3ccco3)C2)cc1 (centres undefined),159% (active)
23,CO[C@@H]1CN(C)C(=O)c2cc(NC(=O)NC3CCCCC3)ccc2OC[C@H](C)N(CC2CCOCC2)C[C@H]1C,-0.27% (inactive)

row,Compound,rescue of ATP level
1,C/C=C/c1ccc([C@@H]2[C@@H](CO)N(C(=O)CC)[C@H]2CN(C)C(=O)C2CC2)cc1,7.07% (inactive)
2,CCOc1ccc(C(CC(=O)O)n2cnnn2)cc1OC (centres undefined),5.44% (inactive)
3,COc1ccc(/C(C)=N/NC(=O)c2ccc3nc[nH]c3c2)cc1,-52.1% (inactive)
4,C[C@H]1CCCCO[C@@H](CN(C)C(=O)Nc2cccc3ccccc23)[C@@H](C)CN([C@@H](C)CO)C(=O)c2cc(NS(=O)(=O)c3ccc(Cl)cc3)ccc2O1,125% (active)
5,CCCNC(=O)N1C[C@H]2[C@@H](c3ccccc31)[C@H](CO)N2C(=O)NC(C)C,-5.25% (inactive)
6,CC(C)(C)OC(=O)N[C@H](C(=O)OC(C)(C)C)c1ccc(Br)cc1,-4.69% (inactive)
7,C[C@@H]1CCCCO[C@H](CN(C)C(=O)Nc2cccc3ccccc23)[C@@H](C)CN([C@H](C)CO)C(=O)c2cc(NC(=O)Nc3ccc4c(c3)OCO4)ccc2O1,-47.9% (inactive)
8,CCOC(=O)c1cc2sccc2n1Cc1ccc(C#N)cc1,29.8% (inactive)
9,O=C(NCc1nnnn1-c1ccc(Cl)cc1)c1ccc([N+](=O)[O-])o1,89% (active)
10,O=C(/C=C/Sc1ncn[nH]1)c1ccc(Cl)cc1,122% (active)
11,COc1ccc(-c2ccc3n(c2=O)C[C@@H]2[C@@H](CO)[C@H](C(=O)Nc4ccccc4)[C@H]3N2C)cc1,-0.124% (inactive)
12,CC(=O)c1ccc(NC(=O)c2cc(-c3cccs3)on2)cc1,-12.8% (inactive)
13,O=C(NCC[C@H]1CC[C@H](NS(=O)(=O)c2cccc(F)c2)[C@H](CO)O1)C1CCCCC1,0.841% (inactive)
14,C[C@@H]1CN([C@H](C)CO)C(=O)Cc2cc(NC(=O)Cn3cnnn3)ccc2O[C@H]1CN(C)Cc1ccc(Cl)c(Cl)c1,18.5% (inactive)
15,C[C@@H]1CN([C@@H](C)CO)C(=O)c2cccc(NS(=O)(=O)c3ccc(F)cc3)c2O[C@H]1CN(C)C(=O)NC1CCCCC1,88.2% (active) and -10.4% (inactive)
16,CN(C)C(=O)[C@@H]1[C@@H](CO)[C@@H]2Cn3c(ccc(-c4ccccc4F)c3=O)[C@@H]2N1C(=O)C1CC1,-6.7% (inactive)
17,CCC(=O)Nc1ccccc1N1CCN(S(C)(=O)=O)CC1,5.38% (inactive)
18,CCC(=O)Nc1ccc2nn(-c3ccc(F)cc3)nc2c1,-5.86% (inactive)
19,COCC#Cc1ccc2c(c1)O[C@H](CN(C)Cc1ccc3c(c1)OCO3)[C@H](C)CN([C@H](C)CO)S2(=O)=O,15.6% (inactive)
20,C[C@@H]1CN([C@H](C)CO)C(=O)c2cc(C#CC3CC3)cnc2O[C@@H]1CN(C)Cc1cccc(C(=O)O)c1,-0.6% (inactive)
21,CCCNC(=O)C[C@H]1CC[C@H]2[C@@H](COC[C@H](O)CN2C(=O)Nc2c(C)noc2C)O1,5.16% (inactive)
22,Cc1noc(C)c1NC(=O)Nc1ccc2c(c1)CC(=O)N([C@@H](C)CO)C[C@H](C)[C@H](CN(C)S(=O)(=O)c1c(C)noc1C)O2,-4.37% (inactive)
23,O=C(NCc1nnnn1-c1ccc(Cl)cc1)c1ccc2c(c1)OCO2,-0.994% (inactive)

row,Compound,rescue of ATP level
1,CCC(CC)c1nnc(NS(=O)(=O)Cc2ccccc2)s1,117% (active)
2,COc1cc(/C=N\NC(=O)CNC(=O)c2cccc([N+](=O)[O-])c2)ccc1O,110% (active)
3,C[C@H](CO)N1C[C@H](C)[C@H](CN(C)C(=O)c2ccccn2)Oc2ncc(-c3ccccc3F)cc2C1=O,16.4% (inactive)
4,COc1ccc(NC(=O)c2cc(-c3cc(OC)c(OC)c(OC)c3)nc3ccccc23)c(OC)c1,-9.57% (inactive)
5,CC(=O)CCS(=O)(=O)c1ccc(C)c(C)c1,101% (active)
6,COCC(=O)Nc1ccc2c(c1)[C@H]1C[C@H](CC(=O)NCc3cccnc3)O[C@H](CO)[C@H]1O2,-1.76% (inactive)
7,C[C@@H]1CN([C@@H](C)CO)C(=O)c2cc(C#CC3CC3)cnc2O[C@@H]1CN(C)C(=O)Cc1ccccn1,13.5% (inactive)
8,O=C(Nc1cccc(Cl)c1)N[C@H]1CC[C@H](CCNC(=O)C2CCOCC2)O[C@H]1CO,-25.3% (inactive)
9,CCCOc1ccc(Cn2c(O)cc(=O)[nH]c2=O)cc1,2.27% (inactive)
10,COc1ccccc1CNC(=O)C[C@@H]1CC[C@H](NC(=O)CN(C)C)[C@@H](CO)O1,2.77% (inactive)
11,COc1ccc2cc(C(=O)O)n(CC(=O)c3ccccc3)c2c1,107% (active)
12,Cn1c(=O)n(C)c2cc(C(=O)Nc3ccc(Br)cc3)ccc21,-4.21% (inactive)
13,Cc1ccc(NC(=O)C(=O)NCc2ccco2)c(C)c1,9.27% (inactive)
14,CCC(=O)N(C)C[C@H]1[C@H](c2ccc(C3=CCCCC3)cc2)[C@@H](CO)N1C(C)=O,16.5% (inactive)
15,CCC1(CC)NC(=O)N(CC(=O)OCC(=O)Nc2ccc(C(F)(F)F)cc2)C1=O,115% (active)
16,Cc1ccc(-c2nc(CS(=O)(=O)CC(=O)NCc3ccc4c(c3)OCO4)c(C)o2)cc1,28.8% (inactive)
17,CC(C)CC#Cc1cnc2c(c1)C(=O)N([C@H](C)CO)C[C@H](C)[C@H](CN(C)CC1CCOCC1)O2,17.7% (inactive)
18,O=C(Nc1ccccc1)N1C[C@@H]2[C@H](c3ccccc31)[C@H](CO)N2C(=O)c1ccccn1,-4.63% (inactive)
19,O=C(CN1CCOCC1)N[C@@H]1CC[C@H](CCNS(=O)(=O)c2ccccc2F)O[C@H]1CO,14.2% (inactive)
20,COc1cccc(NC(=O)N(C)C[C@@H]2Oc3ncc(Br)cc3C(=O)N([C@@H](C)CO)C[C@H]2C)c1,17.2% (inactive)
21,NC(=O)c1ncc(C(F)(F)F)cc1Oc1ccc(F)cc1,162% (active)
22,CN1c2ccc(-c3ccccc3)cc2[C@@H]2[C@@H](CCN2C(=O)NC2CCCC2)[C@H]1CO,-5.4% (inactive)
23,Oc1ccc(-c2onc3ccc(Cl)cc23)cc1,108% (active)
